Among the data in PubChem BioAssay AID1981 (Southern Research Specialized Biocontainment Screening …, 2009) are outcome values, retold here.

Out of some 2,200 compounds screened, about 480 (22%) were called active. The rule behind the calls is not given here. Not all results are given here. Entries with a potency or affinity are not part of this list.

A short description of the test: S. Typhimurium GFP fluorescence modified counterscreen for PhoP regulon inhibitor project dose response (AID 1981). As to conditions: 4 h; series mostly up to 150 µM. Background: Counterscreens check selectivity or assay interference.
For `c1ccc2c(c1)[nH]c1c(N3CCCC3)ncnc12`, the outcome was inactive.

With `O=C(CCCNS(=O)(=O)c1ccccc1)NCc1ccco1`, the result was inactive.

For the compound `O=Cc1cccn1Cc1ccccc1[N+](=O)[O-]`, the result was inactive.

In the case of `CCN1CCN(c2oc(COc3ccc(Cl)cc3)nc2C#N)CC1`, the compound was called inactive.

As for `CCOC(=O)c1cnc2ccc(OCC)cc2c1N1CCN(c2ccccc2)CC1`, the call was inactive.

On to `COc1ccc2cc(C#N)c(NC(C)C)nc2c1`, for which the compound was called inactive.

In the case of `COc1cc(C2NC(=O)NC(c3ccccc3)=C2C(C)=O)ccc1OCC(=O)O` (centres undefined), the compound was classed as inactive.

Regarding `CC1CCCC(C)N1/N=C/c1c[nH]c2ccc(Br)cc12` (centres undefined), the compound was called inactive.

On to `COc1cccc(N=Cc2c[nH][nH]c2=O)c1`, for which the compound was classed as inactive.

As to `O=C(OCc1ccccc1)Oc1cncc(C(=O)O)c1`, the compound was classed as inactive.

Regarding `COC(=O)c1ccc(C(=O)OC)c(NC(=O)COc2ccccc2OC)c1`, the outcome was inactive.

As for `CC(=O)Nc1nc2nc(-c3ccccc3)cc(-c3ccccc3)n2n1`, the outcome was inactive.

As to `CCOC(=O)C(/C=C(\C#N)C(=O)OCC)=C(/N)N1CCN(c2c(C)cccc2C)CC1`, the result was inactive.

Regarding `O=C(CCN1CCc2ccccc2C(c2ccccc2)C1)c1ccc2c(c1)OCCO2` (centres undefined), the call was inactive.

Regarding `CCCC(=O)c1c[nH]c(C(=O)NCCCN2CCOCC2)c1`, the outcome was inactive.

As to `O=C(c1ccc(CSc2nc3ccncc3[nH]2)cc1)N1CCN(c2cccc(Cl)c2)CC1`, the outcome was inactive.

For the compound `O=S(=O)(c1ccc(F)c2ccccc12)N1CCCCC1`, the compound was classed as inactive.

On to `COc1ccc(-c2[nH]ncc2/C=C(\C#N)C(=O)NC2CC2)cc1`, for which the outcome was inactive.

For `COC(=O)C1=C(C)N(C)C(=O)/C1=C\c1ccco1`, the compound was called inactive.

As for `COC(=O)c1ccc(NC(=S)NCCc2cccc(C)c2)cc1`, the compound was classed as inactive.

With `COc1ccc(S(=O)(=O)n2nc(OC(=O)c3ccccc3Br)cc2N)cc1`, the compound was called inactive.

Turning to `CN(C(=O)C1CCOC1)c1nnc(-c2ccccn2)s1` (centres undefined), the compound was classed as inactive.

On to `O=C1NC(c2ccc3c(c2)OCO3)Oc2ccccc21` (centres undefined), for which the compound was classed as inactive.

As to `CCn1nnc(-c2ccccc2NS(=O)(=O)c2ccc(S(=O)(=O)N3CCCCCC3)cc2)n1`, the call was inactive.

Turning to `Cc1cc(C(=O)N/N=C/c2ccc[nH]2)no1`, the result was inactive.

Regarding `CC(C)CCNC(=S)Nc1ccc([N+](=O)[O-])cc1`, the compound was classed as inactive.

`O=C(NC1CCN(C(=O)N2c3ccccc3Sc3ccccc32)CC1)c1ccco1`: the compound was classed as inactive.

In the case of `Cc1cc(CNC(=O)Nc2ccc3c(c2)OCO3)nn1C`, the compound was classed as inactive.

Regarding `O=C(COc1ccc2ccccc2c1)N1CCN(CC2CC3C=CC2C3)CC1` (centres undefined), the compound was classed as inactive.

For `COCC(=O)N(Cc1ccco1)c1nnc(C2CCOC2)s1` (centres undefined), the result was inactive.

For `CCCc1nn(C)c2c1C(c1cccnc1)C(C#N)=C(N)O2` (centres undefined), the outcome was inactive.

As for `CCOC(=O)C1(S(=O)(=O)c2ccccc2)CCN(Cc2ccc(Cl)cc2)CC1`, the call was inactive.

Turning to `O=C(CN1C(=O)c2ccccc2C1=O)N1CCN(c2ccccn2)CC1`, the compound was classed as inactive.

For `Cc1ccc(/C=C/c2nnc(-c3ccc(C)cc3)o2)cc1`, the call was inactive.

As to `COc1ccc(C2CC(c3ccccc3)=NN2c2ccc(/C=N/NC(=O)c3ccncc3)cc2)cc1` (centres undefined), the compound was classed as inactive.

`COc1ccc(OCCn2cc(/C=N/NC(=O)c3ccncc3)c3ccccc32)cc1`: the result was inactive.

`CC(=O)n1cc(/C=N/NC(=O)c2sc(C)nc2C)c2ccccc21`: the call was inactive.

Consider `COc1ccc2ccccc2c1/C=N/NC(=O)c1sc(N)c(C#N)c1C`, for which the compound was classed as inactive.

`COc1ccc2c(c1)CC1(CN2C)C(=O)NC(=O)N(c2ccc(F)cc2)C1=O` (centres undefined): the result was inactive.

For `O=C1Nc2ccc(F)cc2C12SCCS2`, the result was inactive.

`Cc1cc2ncn(CC(O)COc3cccc(C(=O)O)c3)c2cc1C` (centres undefined): the call was inactive.

On to `COc1cc([N+](=O)[O-])ccc1NC(=O)CN(C)C`, for which the compound was classed as inactive.

Regarding `COc1cc([N+](=O)[O-])cc(/C=N/NC(=O)c2cccnc2)c1O`, the compound was called inactive.

Turning to `C#CC(C)(CC)NC(=O)c1cc(OC)c(OC)c(OC)c1` (centres undefined), the result was inactive.

Take `CC(C)(C)c1cc2cccnc2n1Cc1cccc(Cl)c1`: the call was inactive.

As to `COc1ccc(Cl)cc1C(=O)Nc1ccc(NC(=O)c2ccco2)cc1`, the call was inactive.

On to `O=C(O)CCc1nn2c3ccccc3n(CC(=O)c3ccccc3)c2nc1=O`, for which the result was inactive.

Regarding `Nc1ncncc1-c1ccc(Cl)cc1`, the result was inactive.

For the compound `Nc1c(-c2ccccc2)cnn1-c1cccc([N+](=O)[O-])c1`, the compound was called inactive.

In the case of `CCOC(=O)C1CCCN(C(=O)Cc2ccc(Cl)cc2)C1` (centres undefined), the result was inactive.

In the case of `CC1=CC(C)C2(CO)COC(c3ccccc3O)C1C2C` (centres undefined), the result was inactive.

For the compound `CNc1nc(-c2ccccn2)nnc1-c1ccccc1`, the call was inactive.

For `Nc1nc(Nc2ccc(Cl)cc2)n[nH]1`, the compound was called inactive.

As to `Cc1ccc2c(CN3CCC(C)CC3)cc(=O)oc2c1`, the compound was called inactive.

In the case of `Cc1[nH]c2ccccc2c1C1=NNC(=Nc2ccc(F)cc2)SC1`, the result was inactive.

For the compound `CCN1/C(=C/C(C)=C/c2sc3ccccc3[n+]2CC)Sc2ccccc21`, the result was inactive.

As for `COc1ccc(C(=O)COc2nc(C)cc(C)c2C#N)cc1`, the compound was called inactive.

On to `Cc1cc(-c2csc(NC(=O)c3ccc(S(=O)(=O)N(C)C)cc3)n2)c(C)n1-c1ccccc1`, for which the call was inactive.

As to `CC1(C)CC(=O)c2c(nc3ccccc3c2N)C1`, the compound was classed as inactive.

Consider `Cc1nn(-c2ccc(Cl)cc2)c2[nH]c(=O)c(CNCc3ccc4c(c3)OCO4)cc12`, for which the result was inactive.

`CC(O)c1ccc(OCCN(C)c2ccccn2)cc1` (centres undefined): the call was inactive.

In the case of `Cc1cc(C)n(-c2ccc(C(=O)Nc3nc4ccccc4s3)cc2)n1`, the compound was classed as inactive.

As to `CC(=O)c1c(N2CCN(C(=O)C3CCCO3)CC2)nc(=S)n(-c2ccccc2)c1C` (centres undefined), the compound was classed as inactive.

As to `O=S(=O)(Cc1ccccc1Cl)N1CCN(Cc2ccc3c(c2)OCO3)CC1`, the compound was classed as inactive.

For `Cc1ccc(-n2c(C)cc(C3=NNC(=NC4CC4)SC3)c2C)cc1C`, the compound was classed as inactive.

As to `Cc1nc2ccccc2c(=O)n1/N=C/c1ccc(N(C)C)cc1`, the outcome was inactive.

`c1ccc(Cc2nnc(-c3ccccc3)o2)cc1`: the outcome was inactive.

For the compound `NCCCCCc1nnc(SCc2ccc(Cl)c(Cl)c2)o1`, the call was inactive.

For `O=C(c1ccc(-c2ccccc2)cc1)c1ccccc1C(=O)N1CCOCC1`, the compound was classed as inactive.

On to `COc1ccc(N2CCN(C(=O)C3CCCO3)CC2)cc1` (centres undefined), for which the compound was called inactive.

Turning to `O=C(c1ccc(Cl)cc1Cl)C1(n2cncn2)Oc2ccccc2C1O` (centres undefined), the result was inactive.

With `Cc1cccc(-n2ncc3c(NCc4ccc5c(c4)OCO5)ncnc32)c1`, the compound was called inactive.

On to `O=C1C2C3c4ccccc4C(c4ccccc43)C2C(=O)N1c1cccc2cccnc12` (centres undefined), for which the compound was classed as inactive.

Consider `Brc1ccc2cccnc2c1`, for which the compound was classed as inactive.
